Compounds without any hit were thinned out: in the full panel of roughly 83,000, 20% have a hit.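 Assay: single dose, 48 h. Readout: percent growth (0 = no net growth; negative = cell death). Active: <10.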 Unmarked numbers belong to inactive results. Calls of active or inactive are those of the source.
test system: OVCAR-5 ovarian; test: NCI-60 one-dose screen, 48 h (100 = growth as untreated, 0 = no growth, -100 = all killed); conditions: 10 µM unless noted
Method: Growth inhibition of the OVCAR-5 human tumor cell line is measured as a screen for anti-cancer activity. Cells are grown in 96 well plates and exposed to the test compound for 48 hours. Compounds are tested at a single concentration, which is 10^-5 M for most compounds. The reported endpoint is percent growth (GI% or GIPRCNT), where numbers from 0 - 100% represent growth inhibition, and numbers from -100% - 0 represent cell death. For example, a value of 40 represents 60% growth inhibition. A value of 0 means no net growth occurred over the course of the experiment. A value of -40 indicates 40% of cells at the beginning of the experiment died by the end of the experiment. A value of -100 means all cells are dead at the end of the experiment.
NCI-60 Human Tumor Cell Lines Screen was performed using the standard one-dose NCI protocol, which is described in more detail at https://dtp.cancer.gov/discovery_development/nci-60/default.htm.
Compounds with GIPRCNT values below 10 were considered active. Activity score was based on GIPRCNT using the following formula: […]
Score is 0 for GIPRCNT values of 100 or above, 50 for GIPRCNT values of 0, and 100 for GIPRCNT values of -100.

Compound | growth
CCOP1(=O)CC(C)=C(Cl)C(P(=O)(O)O)C1 (stereo not given) | 94.8%
O=C(Nc1ccc(-n2cc(-c3ccncc3)c(-c3ccc(Cl)c(O)c3)n2)cc1)c1cc(Cl)cc(Cl)c1 | 64.6%
C/C(CCC(=O)O)=N/Nc1ccc([N+](=O)[O-])cc1 | 68.1%
COc1cc2c(cc1OC)C(Cc1cc(OC)c(OC)cc1[N+](=O)[O-])=NCC2 | 73.6%
CC([C@H]1CCC2C3CCC4C[C@@H](N)CC[C@]4(C)C3CC[C@@]21C)N(C)C (stereo not given in full) | 98.5%
Cc1ncc(C(=O)Nc2ccc(CN3CCN(C)CC3)c(C(F)(F)F)c2)cc1C#Cc1c(N)ncc2ccc(F)cc12 | -45.3% (active)
Nc1nc2cc(O)ccc2n2cc3c(F)cccc3c12 | 38.7%
CCC(C)C1NC(=O)C(CC(C)C)NC(=O)C(C)NC(=O)C(C(C)C)NC(=O)C(CCCCN)NC(=O)C(CC(C)C)NC(=O)C(C(C)C)NC(=O)[C@H](C)NC(=O)C(C(C)CC)NC(=O)C(CCCN=C(N)N)NC(=O)C(CCCCN)NC(=O)C(CCCN=C(N)N)NC(=O)C(CCCCN)NC(=O)C([C@H](C)CC)NC(=O)C(CCCCN)NC1=O (stereo not given in full) | 52.6%
COC(=O)[C@@H]1[C@H](O)[C@H](C)[C@H](O)[C@H](C)/C=C\C=C(C)C(=O)Nc2c(C)c(OC(C)=O)c3c(c2O)C(=O)C(C)=C2OCOC(=C23)C(C)=C[C@@](C)(O)[C@H](O)[C@@H](C)[C@H]1OC(C)=O | 108%
CCCNC(=O)Oc1ccc(/C(=C(/CC)Cc2ccccc2)c2ccc(OCCN(CC)CC)cc2)cc1 | 95.5%
Cc1[nH]n(C(=S)Nc2nc3cc(Cl)c(F)cc3s2)c(=O)c1N=Nc1ccc(F)c(Cl)c1 | 103%
O=C(NCCNCCO)c1cc([N+](=O)[O-])cc([N+](=O)[O-])c1O | 108%
CC(C)CSc1nc(-c2ccc(F)cc2)c(C#N)c(N2CCCCC2)n1 | 90.5%
COc1ccc(C2CC(=O)c3c(O)cc(OC4OC(COC5OC(C)C(O)C(O)C5O)C(O)C(O)C4O)cc3O2)cc1O (stereo not given) | 96.7%
COc1cc(-c2nc3c(c(C)nc4c3nnn4-c3ccccc3)c(=O)o2)cc(OC)c1OC | 103%
CCCCCCCCCCCCCCCCNC(=S)N/N=C/c1ccc(OC)cc1 | 105%
CCCCCCN(CCCCCC)CCC(=O)Nc1ccc(S(=O)(=O)c2ccc(NC(=O)CCN(CCCCCC)CCCCCC)cc2)cc1 | 82.9%
CC(C)OC(=O)c1ccc2n1CCCc1cnc(Nc3ccccc3)nc1-2 | 93.8%
CN1CCN(Cc2ccc(NC(=O)c3ccc(C#Cc4c(N)ncc5ccc(F)cc45)cc3)cc2C(F)(F)F)CC1 | -52.8% (active)
O=Nc1c(-c2c(O)[nH]c3cc(Br)ccc23)[nH]c2ccccc12 | -72.9% (active)

Compound | growth
CC(O)CCC(C)[N+](=O)[O-] (stereo not given) | 102%
O=S(=O)(Cc1cccc2c(CS(=O)(=O)c3ccc(Cl)cc3)cccc12)c1ccc(Cl)cc1 | 97.3%
CN1C(=O)C(=Cc2coc3ccc(Br)cc3c2=O)C(=O)N(C)C1=O | 114%
COc1ccc(Cn2cc3c(c2-c2ccccc2)CCc2cnoc2-3)cc1N | 54.5%
CCc1ccc(C(=Nc2ccc(N(C)C(=O)CN3CCN(C)CC3)cc2)c2c(O)[nH]c3ccc(C(=O)OC)cc23)cc1 | -58.1% (active)
CCOC(=O)c1c(C)oc2ncnc(Nc3ccc(C(=O)NCCc4ccccc4)cc3)c12 | 110%
CN1CCN(Cc2ccc(NC(=O)c3cncc(C#Cc4c(N)ncc5ccc(F)cc45)c3)cc2C(F)(F)F)CC1 | -84.6% (active)
COC(=O)C(C)[C@H]1CC[C@@H]2[C@]1(C)CC=C1[C@]23C=C[C@]2(C[C@@H](OC(C)=O)CC[C@]12C)C(C(=O)OC)C3C(=O)OC (stereo not given in full) | 109%
OCC(O)C(O)CC1SCCS1 (stereo not given) | 106%
Nc1ccc(S(=O)(=O)c2ccc(NO)cc2)cc1 | 80.4%
Cc1nc(NC(=S)Nc2ccc(F)cc2)sc1C(=O)NNC(=S)Nc1ccc(F)cc1 | 86.3%
Cc1ccc(S(=O)(=O)NC(CCC(=O)Nc2ccccc2)C(=O)Nc2ccccc2)cc1 (stereo not given) | -8.85% (active)
COc1cc2ncnc(Nc3ccc4c(cnn4C(=O)Nc4ccccc4)c3)c2cc1OC | 105%
NC(=O)CC(NC(=O)COc1ccc(Cl)cc1Cl)C(=O)O (stereo not given) | 105%
CSC1=Nc2c(c(C)c(-c3ccccc3)n2CCCCl)C2=NC(=O)CN12 | 86.2%
Cc1nc(NC(=O)NC2CCCCC2)sc1C(=O)NN | 102%
Cc1nc2c(nnn2-c2ccccc2)c2nc(-c3ccccc3)oc(=O)c12 | 105%
c1cc[c]([Bi]([c]2ccccc2)[c]2ccccc2)cc1 | 99.3%
COC(=O)c1ccc2[nH]c(O)c(C(=Nc3ccc(N(C)C(=O)CN4CCN(C)CC4)cc3)c3ccc4c(c3)OCO4)c2c1 | 35.8%
O=C(Nc1ccc(-n2cc(-c3ccncc3)c(-c3ccc(Cl)c(O)c3)n2)cc1)Nc1cc(C(F)(F)F)cc(C(F)(F)F)c1 | 38.2%
